Most compounds without a hit are left out; they make up all but 3.4% or so of the library.
GPR151 ag – activators of human GPR151, primary screen, cell-based, PathHunter beta-arrestin, luminescence | activation, % at 11.2 µM | G-protein coupled receptor 151 (Homo sapiens), Q8TDV0 | PathHunter beta-arrestin GPR151 cells | hit rate 1% among 650,000; in the data active = activation above about 4.9%;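 also: 0% = median of compound wells and 100% = cells with positive control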
MITF inh – MITF inhibitors, primary screen, biochemical, AlphaScreen, human. hit rate 0.91% among 650,000. Microphthalmia-associated transcription factor (Homo sapiens), O75030. AlphaScreen MITF homodimerization, bead proximity signal. AID 1259374, 2018. inhibition, % at 2.6 µM; in the data active = inhibition above about 50%;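 also: 0% = vehicle wells with protein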
Target sequence (O75030 whole entry, looked up): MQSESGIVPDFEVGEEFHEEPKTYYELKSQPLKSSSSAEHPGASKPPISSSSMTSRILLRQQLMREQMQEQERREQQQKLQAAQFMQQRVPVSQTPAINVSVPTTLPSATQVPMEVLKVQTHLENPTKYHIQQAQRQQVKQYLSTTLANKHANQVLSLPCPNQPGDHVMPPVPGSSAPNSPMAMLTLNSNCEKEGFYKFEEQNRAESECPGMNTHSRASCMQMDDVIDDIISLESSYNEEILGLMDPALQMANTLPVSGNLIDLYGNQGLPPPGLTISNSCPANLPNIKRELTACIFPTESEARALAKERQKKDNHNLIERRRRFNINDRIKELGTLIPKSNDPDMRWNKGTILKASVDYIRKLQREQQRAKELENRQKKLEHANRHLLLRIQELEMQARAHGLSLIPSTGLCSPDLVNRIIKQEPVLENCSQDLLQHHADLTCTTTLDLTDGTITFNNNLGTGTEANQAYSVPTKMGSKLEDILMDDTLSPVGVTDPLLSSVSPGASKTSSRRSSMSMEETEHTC
FBW7 act – FBW7 E3 ligase activators, primary screen, biochemical, AlphaScreen, human | normalized activity (activation), % at 26.1 µM | F-box/WD repeat-containing protein 7 (Homo sapiens), Q969H0 | hit rate 0.13% among 650,000 | AlphaScreen FBW7–phospho-cyclin E peptide binding, activator screen; in the data active = normalized activity above about 1.9%;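 also: purified mutant Fbw7 with reduced substrate affinity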
TEAD-YAP block – TEAD-YAP interaction inhibition, primary screen, TEAD-YAP interaction inhibitor project, luminescence, HEK-TIYL cells; TEAD-Gal4/YAP UAS-luciferase luminescence; inhibition, % at 9.12 µM; hit rate 1.4% among 640,000; AID 1259422, 2018; in the data active = inhibition above about 32%;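 also: 0% = median of test compound wells and 100% = reference inhibitor wells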
GPR151 conf act – GPR151 activators, triplicate retest, confirmation, cell-based, PathHunter beta-arrestin, luminescence. shares compounds with GPR151 ag. GPR151 PathHunter beta-arrestin cells, 90 min; % of EA-reagent control over plate median. activation, % at 11.2 µM. 6,700 tested, under 10 active. AID 1508609, 2020;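 active = mean percent activation across replicates above the confirmation screen cutoff of 4.91%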
GPR119 ag – GPR119 activators in beta-arrestin cells, counter-screen for GPR151 activator project, cell-based, PathHunter beta-arrestin, luminescence, triplicate | shares compounds with GPR151 ag | 90 min; 0 = compound-well median, 100 = enzyme-acceptor control | activation, % at 11.2 µM | hit rate 0.3% among 6,700;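 active = mean percent activation in the counterscreen above 29.09%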;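 also: counterscreen on off-target GPR119 to flag nonselective hits from the GPR151 activator screen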
Active calls of the source: *.

What do the screens show for `CCOC(=O)N1CCN(C(=O)Nc2ccc(Cl)cc2Cl)CC1`?
GPR151 ag: 5.1*; MITF inh: -29; FBW7 act: 0; TEAD-YAP block: 6; GPR151 conf act: 0; GPR119 ag: -8

What do the screens show for `Fc1cc(-c2nc(Nc3ccc(-c4cnco4)cc3)ncc2F)cc(N2CCOCC2)c1`?
GPR151 ag: 1; MITF inh: 9; FBW7 act: 1; TEAD-YAP block: 2

Results for FC(F)(F)c1cccc(-c2cnnc(N3CCN(c4ccccn4)CC3)n2)c1 ?
GPR151 ag: 15*; MITF inh: 12; FBW7 act: 0; TEAD-YAP block: 12; GPR151 conf act: 0; GPR119 ag: 9

How did O=C(Cc1nc2scc(-c3ccccc3)c2c(=O)[nH]1)N1CCOCC1 do in these assays?
GPR151 ag: 11*; MITF inh: 1; FBW7 act: 0; TEAD-YAP block: 3; GPR151 conf act: 0; GPR119 ag: 13

How did CCOc1ccc(/C(O)=C2\C(=O)C(=O)N(c3nc(C)c(C(=O)OC)s3)C2c2ccc(C)cc2)cc1C (centres undefined) do in these assays?
GPR151 ag: 5.0*; MITF inh: 7; FBW7 act: 0; TEAD-YAP block: -2; GPR151 conf act: -1; GPR119 ag: 0

Results for CCc1cccc2c(C=O)cn(CC(=O)OC)c12 ?
GPR151 ag: 0; MITF inh: -5; FBW7 act: 0; TEAD-YAP block: -8

Results for Cc1cc(C)n(CCCNCC(O)COc2ccc(-c3ccccc3)cc2)n1 (centres undefined) ?
GPR151 ag: 1; MITF inh: 35; FBW7 act: 0; TEAD-YAP block: 6

Results for CCCN(CCC)CCCNC(=O)c1nn(-c2ccc(OCC)cc2)c(=O)c2ccccc12 ?
GPR151 ag: 8.8*; MITF inh: 3; FBW7 act: 0; TEAD-YAP block: -4; GPR151 conf act: 1; GPR119 ag: 8

Results for CCN(CC)CCNC(=O)c1cccc(-n2c(=S)[nH]c3cc(Cl)ccc3c2=O)c1 ?
GPR151 ag: -1; MITF inh: 8; FBW7 act: 1; TEAD-YAP block: -8

What do the screens show for `Fc1ccccc1CN1CCC(N2CCCCC2)CC1`?
GPR151 ag: -1; MITF inh: -19; FBW7 act: 0; TEAD-YAP block: 5

What do the screens show for `COc1ccc(C(=O)N2c3ccccc3CC2C)cc1OC` (centres undefined)?
GPR151 ag: 6.4*; MITF inh: -1; FBW7 act: 0; TEAD-YAP block: 0; GPR151 conf act: 0; GPR119 ag: 0

What do the screens show for `COc1ccc2[nH]c(C)c(Br)c(=O)c2c1`?
GPR151 ag: 6.4*; MITF inh: -3; FBW7 act: 0; TEAD-YAP block: 6; GPR151 conf act: 0; GPR119 ag: 5

How did COC(=O)c1ccc(C2NC(=O)NC(O)(C(F)(F)F)C2C(=O)c2ccc(F)cc2)cc1 (centres undefined) do in these assays?
GPR151 ag: 6.2*; MITF inh: -7; FBW7 act: 0; TEAD-YAP block: -3; GPR151 conf act: 1; GPR119 ag: 2

What do the screens show for `Cc1cc2cc3c(cc2n2c(=O)n(CCN(C)C)nc12)OCO3`?
GPR151 ag: 0; MITF inh: 0; FBW7 act: 0; TEAD-YAP block: -4

Results for CC(Sc1nncs1)C(=O)NC(C)c1ccccc1 (centres undefined) ?
GPR151 ag: 5.2*; MITF inh: -5; FBW7 act: 0; TEAD-YAP block: -2; GPR151 conf act: 1; GPR119 ag: -5

How did Cn1c(=O)c2c(nc(SCc3ccccc3F)n2C)n(C)c1=O do in these assays?
GPR151 ag: 4.9*; MITF inh: 1; FBW7 act: 0; TEAD-YAP block: 7; GPR151 conf act: 1; GPR119 ag: 12

How did COc1cc(Nc2cc(-c3ccc(C(N)=O)cc3)nc(N)n2)cc(OC)c1OC do in these assays?
GPR151 ag: 12*; MITF inh: 6; FBW7 act: 0; TEAD-YAP block: -3; GPR151 conf act: 2; GPR119 ag: -3

How did Cc1ccccc1C(=O)N(CC(=O)Nc1sc(C)c(C)c1C(N)=O)C1CCCCC1 do in these assays?
GPR151 ag: 0; MITF inh: 7; FBW7 act: 0; TEAD-YAP block: 12

What do the screens show for `O=C(N/N=C\c1ccc(F)cc1)c1ccccn1`?
GPR151 ag: -4; MITF inh: 8; FBW7 act: 0; TEAD-YAP block: -8

What do the screens show for `CCCC(=O)Oc1coc(CSc2nnc(NC(=O)C3CC3)s2)cc1=O`?
GPR151 ag: 5.4*; MITF inh: 11; FBW7 act: 0; TEAD-YAP block: 14; GPR151 conf act: -1; GPR119 ag: -4

Results for CC(C)c1nc2cccnc2n1C1CCN(C(=O)c2n[nH]c3c2CCC3)CC1 ?
GPR151 ag: 10*; MITF inh: 17; FBW7 act: 0; TEAD-YAP block: -13; GPR151 conf act: 1; GPR119 ag: 10

How did C/C(O)=C\C(N)=NC(=O)c1ccccc1 do in these assays?
GPR151 ag: -1; MITF inh: -7; FBW7 act: 0; TEAD-YAP block: -4

Results for COC(=O)CCn1c(=O)c2c(nc3n(-c4ccc(C)cc4)c(C)c(C)n23)n(C)c1=O ?
GPR151 ag: 1; MITF inh: 7; FBW7 act: 0; TEAD-YAP block: 2

Results for CC(=O)c1ccc2c(c1)[C@@H]1C=CC[C@@H]1[C@H](c1ccncc1)N2 ?
GPR151 ag: 0; MITF inh: 6; FBW7 act: -1; TEAD-YAP block: -51

What do the screens show for `COc1cc(OC)c(CN2CCc3nnc(C4CCCO4)n3CC2)c(OC)c1` (centres undefined)?
GPR151 ag: 5.3*; MITF inh: -5; FBW7 act: 0; TEAD-YAP block: -12; GPR151 conf act: 0; GPR119 ag: 4

How did COc1ccc(-c2cncc(-c3cc(N4CCN(CCO)CC4)nc(C)n3)c2)cc1 do in these assays?
GPR151 ag: 7.1*; MITF inh: 2; FBW7 act: 0; TEAD-YAP block: 6; GPR151 conf act: -1; GPR119 ag: -9

Results for Ic1ccc(Nc2nc3nonc3nc2N2CCOCC2)cc1 ?
GPR151 ag: 0; MITF inh: -5; FBW7 act: 0; TEAD-YAP block: 5

What do the screens show for `O=C(Nc1ccc2ccccc2c1)c1ccc(Cl)cc1`?
GPR151 ag: 5.2*; MITF inh: 3; FBW7 act: 0; TEAD-YAP block: -49; GPR151 conf act: 0; GPR119 ag: -8

How did CC[C@H](C)[C@H](NC1CCN(c2nc(C)c3cc(OC)ccc3n2)CC1)C(=O)OC do in these assays?
GPR151 ag: -1; MITF inh: -22; FBW7 act: 0; TEAD-YAP block: -8
